High-throughput results from PubChem.
Sampled rows, rich in hits. Any-hit rate of the full collection: about 2.9%.
D3 ag – D3 dopamine receptor (human) agonism; D3R DiscoveRx beta-arrestin cells, luminescence, 90 min; AID 652048; max activation, %; 410,000 compounds, 0.58% hits; in the data active means max activation above about 30%
Target sequence (P35462 whole entry, looked up): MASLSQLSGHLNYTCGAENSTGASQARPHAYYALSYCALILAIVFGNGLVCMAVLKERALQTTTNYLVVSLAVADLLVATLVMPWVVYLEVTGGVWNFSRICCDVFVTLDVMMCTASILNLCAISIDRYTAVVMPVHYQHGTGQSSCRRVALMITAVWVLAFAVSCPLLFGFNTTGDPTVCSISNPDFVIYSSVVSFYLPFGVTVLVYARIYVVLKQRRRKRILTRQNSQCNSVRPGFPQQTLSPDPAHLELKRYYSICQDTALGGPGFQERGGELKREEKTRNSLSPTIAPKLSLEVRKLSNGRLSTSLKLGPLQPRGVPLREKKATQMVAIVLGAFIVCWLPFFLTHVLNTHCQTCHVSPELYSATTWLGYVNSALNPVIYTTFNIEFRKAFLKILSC
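Cells at 1500/well, incubated overnight, then treated with pinned compounds (dopamine as control) for 90 min at 37 degrees C. DiscoveRx reagent added for 30 - 60 minutes at room temperature; luminescence read.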
DRD3 antagonist – blocks the human D3 dopamine receptor; D3R cells, DiscoveRx beta-arrestin luminescence, antagonist mode; stronger effect = lower value; max response, negative = inhibition, %; 360,000 compounds, 2.5% hits; AID 652054; in the data active means max response below about -50%; inconclusive means no clear call, values can overlap the other calls
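Cells plated overnight at 1500 cells/well, then exposed to library compounds with dopamine controls for 90 minutes at 37 degrees C. DiscoveRx reagent added for 30–60 minutes at room temperature; luminescence read, quantitative HTS format.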
Integrin act MD – activators of alpha7 integrin expression for muscular dystrophy; AID 624291; alpha7betagal myoblasts, beta-gal FDG fluorescence, 48 h; 350,000 compounds, 0.064% hits; Potency, µM (doses to about 38.3 µM), hits mostly activators; active means well fitted activation curve with a large enough effect; inconclusive means small, poorly fitted or top-dose-only effect; inactive means no such curve, though single readings can be large or run the other way; further: nearly all actives have a fitted effect of over 60% in size
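Alpha7betagal+/- myoblasts (passage 13) were plated 16-24 hr, then exposed to compounds (1:260 dilution of DMSO stock) for 48 hours at 37C. After MPER lysis, β-galactosidase reporter activity was read as FDG fluorescence (ex 480/em 540) after 30 minutes.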
Large screens that a line does not name were inactive.

CCN1CCCC1CNC(=O)C(=O)NCCc1ccc(OC)c(OC)c1 (stereo unspecified)	none
COc1ccc(/C(O)=C2/C(=O)C(=O)N(Cc3cccnc3)C2c2ccncc2)cc1F (stereo unspecified)	DRD3 antagonist -135.9
N#Cc1c(N2CCN(C(=O)c3ccco3)CC2)nc(-c2ccccc2)c2c1CCCC2	D3 ag 37.5
Cc1cc(C(=O)COc2ccc(F)cc2Br)c(C)n1C	none
O=C(COC(=O)CC(NC(=O)c1ccccc1Cl)c1ccccc1)Nc1cccc(F)c1 (stereo unspecified)	none
CC(C)(C)C(=O)NC(=S)Nc1sc2c(c1C(N)=O)CCC2	none
O=c1c(Br)c(Br)cnn1-c1ccccc1	DRD3 antagonist -72.0
CC(=O)Nc1ccc(S(=O)(=O)N[C@@H](C)C(=O)N(C)Cc2cccs2)cc1	none
COc1ccccc1C(c1nnnn1C1CCCC1)N1CCN2CCCC2C1 (stereo unspecified)	none
CCN(CC)CCC=C(c1cccs1)c1cccs1	DRD3 antagonist -54
CSCCC(NC(=O)c1cccc(S(=O)(=O)N2CCOCC2)c1)C(=O)Nc1ccc(F)cc1 (stereo unspecified)	none
CCCc1nc(SCC(=O)c2ccc(OC)cc2)c2ccccc2n1	D3 ag 33
CCCC(c1nnnn1C1CCCC1)N1CCN(C(=O)c2ccco2)CC1 (stereo unspecified)	none
Cc1[nH]n2c(=O)cc(-c3ccccc3Cl)nc2c1-c1ccccc1	none (no result: DRD3 antagonist, Integrin act MD)
CCN(CC)S(=O)(=O)c1ccc(C(=O)N2CCc3ccccc32)cc1	none
COc1ccccc1C(c1nnnn1Cc1ccccc1)N1CCN(c2nc3ccccc3s2)CC1 (stereo unspecified)	none
O=C(CCS(=O)(=O)c1cc(Br)cc2c1N(C(=O)C1CC1)CC2)N1CCN(c2ccc(F)cc2)CC1	none (no result: DRD3 antagonist, Integrin act MD)
COc1ccc(N2CCN(CC(O)COc3c(OC)cccc3OC)CC2)cc1 (stereo unspecified)	Integrin act MD inconclusive
CCCc1nnc(NC(=O)CCC(=O)N2CCN(CCn3c(C)ccc3C)CC2)s1	none
CCN1CCCC1CNC(=O)c1cc(S(N)(=O)=O)ccc1OC (stereo unspecified)	DRD3 antagonist -98.5 (no result: D3 ag, Integrin act MD)
COc1ccc(CNC(=O)[C@@H]2CC=C[C@@H]3CCN(Cc4ccccc4)C(=O)[C@@H]32)cc1	none
COc1ccc(N2CC(NS(=O)(=O)c3cccnc3)CC2=O)cc1 (stereo unspecified)	none
CCCCC1=CC2=C(c3ccco3)C(=O)C(C)(OC(=O)c3ccc(OC)cc3)C(=O)C2=CN1CC1CC1 (stereo unspecified)	DRD3 antagonist -64
COc1ccccc1N1CCN(CC(O)COc2ccc3c(c2)OCO3)CC1 (stereo unspecified)	DRD3 antagonist -103
O=C(NNC(=O)C1CC(c2cccnc2)=NO1)Nc1ccccc1F (stereo unspecified)	none
Cc1ccc2oc(C(=O)Nc3ccc(S(=O)(=O)Nc4nccc(C)n4)cc3)cc(=O)c2c1	none (no result: DRD3 antagonist, Integrin act MD)
CC1(C)CC(=O)c2c(S(C)(=O)=O)sc(Br)c2C1	none
CCC(C(=O)Nc1cc(OC)ccc1OC)n1c(C)c2cnn(-c3ccccc3)c(=O)c2c1C (stereo unspecified)	none (no result: DRD3 antagonist, Integrin act MD)
COc1cc([N+](=O)[O-])ccc1NC(=O)CN(C)C	none
COc1cccc2cc(C(=O)CS(=O)(=O)c3ccc(C(C)(C)C)cc3)c(=O)oc12	none
O=c1oc2ccc(C#CC3(O)CCCCC3)cc2cc1-n1cc(C2(O)CCCCC2)nn1	none
Cc1ccc(NC(=O)c2sc(C)nc2C)c(C)c1	none
CC1=C/C(=C(/c2cc(C)c(O)c(Br)c2)c2ccccc2S(=O)(=O)O)C=C(Br)C1=O	DRD3 antagonist -60
CO/N=C/NC(=O)NOCc1c(Cl)cccc1Cl	none
CSc1nc(N)c2c3c(sc2n1)CN(C)CC3	DRD3 antagonist -52.2
COc1ccc(N2CCN(C(c3ccccc3)c3nnnn3C(C)(C)C)CC2)cc1 (stereo unspecified)	none (no result: Integrin act MD)
O=C(COc1ccc(Cl)cc1Cl)NC(=O)N1CCOCC1	DRD3 antagonist -58
CC(C)C1=NN2C(=N)CC(=O)N=C2S1	DRD3 antagonist -63
Cc1nc2ccc(NC(=O)c3cc([N+](=O)[O-])cc([N+](=O)[O-])c3Cl)cc2s1	DRD3 antagonist -67.8
COc1cccc(C(=O)Oc2c(Sc3ccc(C)cc3)c(C)nn2C(C)(C)C)c1OC	none (no result: DRD3 antagonist, Integrin act MD)
CCCc1[nH]n(-c2ccc([N+](=O)[O-])cc2)c(=O)c1C=NCCc1c[nH]c2ccccc12	none
COC(=O)CNC(=O)C1CCCN1C(=O)CNC(=O)OCc1ccccc1 (stereo unspecified)	Integrin act MD inconclusive
CN(CC(=O)NCC(=O)Nc1ccc(F)c(F)c1F)C1CCS(=O)(=O)C1 (stereo unspecified)	none
CCOC(=O)c1c(/N=C/c2cccc([N+](=O)[O-])c2O)sc(C)c1C	DRD3 antagonist -102
